Hit rate of the full screen: of about 340,000 compounds, about 2,100 (0.62%) were called active. A selection follows. Results with a measured potency or affinity are listed apart. A number with no mark means an inactive call.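 Rule for the calls: active = first-screen hits whose inhibition reached a set limit at any dose in the follow-up dose series; inconclusive = inhibition above the set first-screen limit but never retested; inactive = the rest.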

Chain of Rac GTPase-activating protein 1 (Homo sapiens) (Q9H0H5 whole entry, looked up): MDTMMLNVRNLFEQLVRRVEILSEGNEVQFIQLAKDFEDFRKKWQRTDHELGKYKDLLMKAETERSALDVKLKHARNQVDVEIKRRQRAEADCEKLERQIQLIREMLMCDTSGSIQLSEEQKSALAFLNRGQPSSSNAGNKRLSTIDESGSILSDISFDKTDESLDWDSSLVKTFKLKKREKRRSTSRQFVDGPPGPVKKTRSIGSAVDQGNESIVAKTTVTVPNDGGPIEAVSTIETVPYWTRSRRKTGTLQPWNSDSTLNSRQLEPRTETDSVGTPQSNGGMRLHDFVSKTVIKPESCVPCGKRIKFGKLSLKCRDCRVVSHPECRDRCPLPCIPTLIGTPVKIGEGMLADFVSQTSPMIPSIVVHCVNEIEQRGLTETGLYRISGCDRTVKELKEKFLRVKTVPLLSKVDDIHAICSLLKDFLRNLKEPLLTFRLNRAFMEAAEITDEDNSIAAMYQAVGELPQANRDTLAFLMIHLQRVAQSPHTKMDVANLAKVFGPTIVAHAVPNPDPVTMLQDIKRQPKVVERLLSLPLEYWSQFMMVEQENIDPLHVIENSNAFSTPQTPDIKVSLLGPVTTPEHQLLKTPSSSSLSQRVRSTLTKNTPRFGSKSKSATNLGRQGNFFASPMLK

The test concerns the target Rac GTPase-activating protein 1 (Homo sapiens) (UniProt Q9H0H5). Kind of test: MgcRacGAP GTPase-activating activity inhibitors, confirmation, biochemical, ADP Hunter fluorescence, primary and confirmatory (AID 624330).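 Note: fluorescence reports GDP produced by GAP-driven GTP hydrolysis.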 Particulars: MgcRacGAP-stimulated Rac1 GTP hydrolysis, at 30 µM, active compounds read high, GST-tagged Rac1 F28L mutant substrate.
Regarding `O=C1OC(COc2ccc(Br)cc2)CN1c1ccccc1` (configuration not stated), the inhibition is 0.77%.

`Cc1ccc(OCc2nnc(SC(C)C(=O)O)n2Cc2ccccc2)cc1` (configuration not stated): the inhibition was -1.5%. On to `O=C(COC(=O)[C@@H]1CC(O)CN1S(=O)(=O)c1ccc2c(c1)OCCO2)Nc1ccccc1F` (some centres not stated), for which the inhibition is 1.86%. Under `O=C(c1ccc(Cl)nc1)N1CCN(C/C=C/c2ccccc2)CC1` stands 10.5%; under `O=C(CN1C(=O)NC2(CCc3ccccc32)C1=O)c1c[nH]c2ccccc12` (configuration not stated), -3.1%. Regarding `CN1CCN(C(c2cccc(Cl)c2)c2ccccc2Cl)CC1` (configuration not stated), the inhibition was 7.6%. Regarding `CC1(C)C(=O)N(c2ccccc2)C1c1ccccc1O` (configuration not stated), the inhibition is 3.93%. The result for `O=C(COc1ccccc1)NCC(=O)N/N=C/c1ccccc1` reads 5.67%; that for `Cc1cccc(OCC(=O)NCC(=O)N/N=C/c2ccc(O)cc2O)c1`, 18.5%. `Oc1ccc(/C=N/NC(=S)Nc2cccnc2)c(O)c1O`: the inhibition is -102%. For `O=C(CCCCCNC(=O)c1ccccc1)N/N=C/c1ccc(F)cc1`, the inhibition is 6.47%.

For `Oc1ccc(C=NNC(=S)Nc2cccnc2)nc1`, the inhibition is 7.4%. With `O=C(CCCCCNC(=O)c1ccccc1)N/N=C/c1ccccc1O`, the inhibition was 3.53%. Under `FC(F)(F)c1cnc(COc2ccc(Cl)cc2Cl)c(Cl)c1` stands 7.97%; under `COc1ccccc1-c1cc(C(=O)NCc2ccco2)no1`, 11.6%.

Take `CCN(C[C@H]1N[C@@](C)(C(=O)OC)[C@H]2C(=O)N(C)C(=O)[C@@H]12)C(=O)Nc1ccc(C(F)(F)F)cc1`: the inhibition was 4.98%. Regarding `COCCn1c(SC(C(=O)Nc2cc(C)ccc2OC)c2ccccc2)nnc1-c1ccc(Cl)cc1` (configuration not stated), the inhibition is 8.02%.

Regarding `CC(C)COP(=O)(OCC(C)C)C(O)c1ccc2c(c1)OCO2` (configuration not stated), the inhibition was 2.18%. `N#Cc1c(-c2ccccc2)ccn(Cc2ccc(Cl)cc2)c1=O`: the inhibition is 11.4%.

With `COc1cc(CNC2CCCCC2OC)cc(OC)c1OC` (configuration not stated), the inhibition is 21.8%. `COc1cc(CNC2CCCC2)cc(OC)c1`: the inhibition is 16.2%. The result for `Cc1ccc(C)c(N2CCN(C(=O)Cc3ccc(NC4=NC5CS(=O)(=O)CC5S4)cc3)CC2)c1` (configuration not stated) reads 15.3%; that for `O=C(CNc1ccc2c(c1)OCO2)N/N=C\c1cn(Cc2ccccc2)c2ccccc12`, 9.72%; that for `O=C(CNc1ccccc1)N/N=C/c1ccc2c(c1)OCO2`, 1.14%. The result for `CCOC(=O)Cc1csc(SC(C)C(=O)NC2CCCCC2C)n1` (configuration not stated) reads 10.4%; that for `CC(=O)c1ccc(N2CCN(C(=O)c3noc4c3CSc3ccccc3-4)CC2)cc1`, 10.2%; that for `O=S(=O)(NCC(c1cccnc1)N1CCN(c2ccc(F)cc2)CC1)c1cccs1` (configuration not stated), 5.99%. Consider `CCS(=O)(=O)NC(C)C(c1cccs1)N1CCN(c2ccc(F)cc2)CC1` (configuration not stated), for which the inhibition was 8.25%.

Consider `COc1ccc(N2CCN(C(c3cccs3)C(C)NS(C)(=O)=O)CC2)cc1` (configuration not stated), for which the inhibition is 27.8%. On to `COc1ccc(N2CCN(C(c3ccccc3)c3nnnn3Cc3ccc(F)cc3)CC2)cc1` (configuration not stated), for which the inhibition is 19%.

`c1ccc(CCn2nnnc2C(c2cccs2)N2CCOCC2)cc1` (configuration not stated): the inhibition was 6.38%.

Regarding `Fc1ccc(N2CCN(C(c3cccs3)c3nnnn3CCc3ccccc3)CC2)cc1` (configuration not stated), the inhibition is -2.42%.

In the case of `O=S(=O)(NCC(c1cccnc1)N1CCN(c2ccccc2)CC1)c1cccs1` (configuration not stated), the inhibition was 2.98%. Turning to `c1ccc(Cn2nnnc2C(c2cccnc2)N2CCN(c3ccccc3)CC2)cc1` (configuration not stated), the inhibition was 2.89%. Take `CC1CCCC(NC(=O)CN2C(=O)NC(C)(c3ccccc3)C2=O)C1C` (configuration not stated): the inhibition was 2.02%. For `O=C(N/N=C/c1ccoc1)c1ccc([N+](=O)[O-])cc1`, the inhibition is 3.91%. Under `COc1cccc2cc(C(=O)N3CC(C)OC(C)C3)c(=O)oc12` (configuration not stated) stands 5.05%; under `COC(=O)c1ccc(COC(=O)c2ccccc2OC)cc1`, -1.87%. For the compound `COc1ccc(C(=O)NNC(=O)c2ccccc2[N+](=O)[O-])cc1Br`, the inhibition was 2.78%. As for `COc1ccc([C@H]2CC(=O)C=C(c3cccc(F)c3OC)C2)cc1`, the inhibition is 9.17%.

Take `Cc1ccc(C(=O)N2CCN(Cc3ccc4c(c3)OCO4)CC2)o1`: the inhibition is 3.03%. The result for `O=C(c1cccc(F)c1)N1CCN(c2ccc([N+](=O)[O-])c(N3CCOCC3)c2)CC1` reads 9.81%; that for `CN1C(=O)CSC1=S`, 6.82%; that for `O=c1[nH]nc(CNc2cccc(C(F)(F)F)c2)c2ccccc12`, 7.15%.

On to `COc1ccc(OC)c(C(c2c(C)[nH][nH]c2=O)c2c(C)[nH][nH]c2=O)c1`, for which the inhibition was 12.8%.

`O=c1c(Cl)c(N2CCN(c3ccc(F)cc3)CC2)cnn1C12CC3CC(CC(C3)C1)C2`: the inhibition was -5.26%. `N#Cc1nnn2c1nc(N)c1c(F)cccc12`: the inhibition is 2.66%. Turning to `Cc1ccc(S(=O)(=O)N(CC(=O)N2CCOCC2)c2ccccc2F)cc1`, the inhibition was 2.11%. As for `Oc1cccc(-c2nc3ccccc3s2)c1`, the inhibition was 8.24%. As to `COc1ccc(-c2nc3ccccc3s2)cc1NC(C)=O`, the inhibition is -7.89%. In the case of `Oc1ccc(-c2nc3ccccc3s2)cc1`, the inhibition is 15.1%. Take `COc1ccc(-c2nc3ccccc3s2)cc1O`: the inhibition is 11.7%. Consider `Cc1ccc(OCC(=O)N(Cc2cccc(F)c2)C2CCS(=O)(=O)C2)cc1` (configuration not stated), for which the inhibition is 8.85%. As for `COc1ccc(C(=O)Sc2nncc3ccccc23)cc1`, the inhibition is -1.75%.

`O=C(Nc1ccccc1SC(=O)c1ccccc1)c1ccccc1`: the inhibition was 18.6%. For `CCc1nc2ccccc2c(C(=O)OCC(=O)N(C)Cc2ccccc2)c1C`, the inhibition is 3.21%. Turning to `CCN(CC(=O)Nc1ccc(NC(C)=O)cc1)CC(=O)Nc1cc(C)on1`, the inhibition is 5.22%.

For the compound `CCCCN(C)CCC(=O)Nc1ccc2c(c1)CCC2`, the inhibition is 6%. As to `CSCC(=O)Nc1cc(C)on1`, the inhibition was -9.86%. On to `CCN(CC)CCNC(=O)c1ccc(NC(=O)c2ccc3c(c2)CCC3)cc1`, for which the inhibition is 3.69%. The result for `O=C(NCc1ccccn1)Nc1cccc(F)c1` reads 7.66%; that for `C=CCN(CC=C)c1ncnc2[nH]ncc12`, 0.33%. With `COc1cc(C)c(S(=O)(=O)Nc2ccccc2F)cc1C`, the inhibition was 0.77%. The result for `CCn1nc(C(=O)NCc2nnc3ccccn23)c2ccccc2c1=O` reads 2.43%; that for `CCOC(=O)C1CN(S(=O)(=O)c2ccc(OC)cc2)c2cc(S(=O)(=O)CC)ccc2O1` (configuration not stated), -8.53%; that for `CC1=NN(C(N)=S)C(=O)C1N=Nc1ccc(Br)cc1` (configuration not stated), 12.4%. Turning to `CC1=NN(C(N)=S)C(=O)C1N=Nc1ccc(Cl)cc1` (configuration not stated), the inhibition was 13.3%. As for `CCC(C)NC(=O)CS(=O)Cc1nc(-c2cccc(C)c2)oc1C` (configuration not stated), the inhibition was 2.8%. For the compound `CCn1cc(C(=O)N2CCN(c3ccccn3)CC2)c2cc(OC)c(OC)cc2c1=O`, the inhibition is -4.67%.

Regarding `CC1=C(C(N)=O)C(c2ccc(Cl)c(Cl)c2)n2ncnc2N1` (configuration not stated), the inhibition is 3.56%.

With `CN1CCN(c2c(/C=N/O)c3ccccc3n2C)CC1`, the inhibition was 28.5%. With `Cn1c(N2CCOCC2)c(C=O)c2ccccc21`, the inhibition is 8.54%.

Consider `O=C(Nc1ccc(C(=O)O)cc1)/C(=C\c1ccco1)NC(=O)c1ccc(Br)cc1`, for which the inhibition was 18.2%.

Regarding `COc1ccc2c3c(cccc13)C(=O)N(O)C2=O`, the inhibition was 1.13%. For the compound `COc1ccc2c3c(cccc13)OC2=O`, the inhibition is 5.25%. As to `COc1ccc(CCNC(=O)c2nnc(Cc3c(F)cccc3Cl)o2)cc1OC`, the inhibition was 3.35%. Under `O=C1OC(Cc2ccccc2)C(c2ccccc2)C1=O` (configuration not stated) stands 3.8%; under `O=C1N[C@H](Cc2ccccc2)CO1`, 3.86%. Regarding `COc1ccc(Br)cc1C(=O)Nc1cccc(-c2nnc(-c3ccco3)o2)c1`, the inhibition was -5.03%. As to `COc1ccc(NC(=O)c2ccc(OC(F)F)cc2)cc1Cl`, the inhibition was -1.44%. As to `COc1ccc(C(=O)N/N=C/c2c[nH]c3ccccc23)cc1`, the inhibition was 16.4%. Under `O=C(O)c1ccc(S(=O)(=O)NN=Cc2c[nH]c3ccccc23)cc1` stands 14.2%. Regarding `O=C(O)c1cc(N/N=C/c2c[nH]c3ccccc23)ccc1Cl`, the inhibition is 23.8%. For the compound `COc1ccc2c(/C=N/NS(=O)(=O)c3ccc(C)cc3)c[nH]c2c1`, the inhibition was 11.2%. As for `COc1ccc(S(=O)(=O)N2CCCCC2)cc1NC(=O)CCc1cc(OC)c(OC)c(OC)c1`, the inhibition is 2.57%. The result for `O=C(COC(=O)Cc1c(Cl)cccc1Cl)Nc1ccccc1-c1ccccc1` reads 1.56%; that for `CC1(C)CC(=O)C(Sc2ccccc2)=C(O)C1`, -4.47%; that for `O=C(O)C1CC(c2ccccc2)=Nc2ccccc2S1` (configuration not stated), 6.83%. For the compound `CCOC(=O)Nc1ccc2c(c1)nc1n2CCN(CCOC)C1`, the inhibition is 8.24%.

Regarding `NS(=O)(=O)c1ccc(NC(=O)CSc2nc3c(c(=O)[nH]2)CCCC3)cc1`, the inhibition is 6.37%. The result for `COc1ccc(CNC(=O)CN2CCN(c3ccc(F)cc3)CC2)cc1` reads 6.2%.

Regarding `CCN(CC(=O)NCc1ccc(F)cc1)C(=O)CN1CCN(c2ccccc2OC)CC1`, the inhibition is 2.73%. Regarding `CCOc1ccccc1NC(=O)Cn1cnc2c(cnn2-c2ccc(C)c(C)c2)c1=O`, the inhibition was 9.09%.

Consider `CC[C@@]1(C(=O)OC)N[C@H](CN(C)C(=O)c2ccc(F)cc2)[C@@H]2C(=O)N(Cc3ccccc3)C(=O)[C@@H]21`, for which the inhibition is 1.15%.

For the compound `CC(C)Cc1nnc(NC(=O)CCC(=O)NCCc2ccc(Cl)cc2)s1`, the inhibition is 4.94%. Take `C[C@]12CC[C@@H]3c4ccc(O)cc4CC[C@H]3[C@@H]1CCC2=O`: the inhibition is 9.39%. Consider `CC12CCC3c4ccc(O)cc4CCC3C1CCC2=O` (configuration not stated), for which the inhibition was 5.82%.

As usually defined, the inhibition is the change of the read-out against control, counted positive when it falls.

(Values after PubChem BioAssay AID624330 (Southern Research Specialized Biocontainment Screening …, 2012).)
